Bioassay records (PubChem)
GLP-1R agonist – activates the human GLP-1 receptor; HEK293 GLP-1R CRE-luciferase, luminescence, 4-6 h; cells express a hypersensitive GLP-1R form; Potency, µM (top dose mostly 45.6 µM), actives largely listed as activators; actives 0.007% (n = 380,000); AID 624172
Tb PGK inh – blocks T. brucei phosphoglycerate kinase. P07378. PGK/GAPDH coupled, Kinase-Glo luminescence, 60 min. Potency, µM (top dose mostly 57.5 µM), most hits filed as inhibitors. actives 0.043% (n = 380,000). AID 602233; note: nearly all actives have a fitted effect of over 60% in size
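Luminescent ATP detection (Kinase-Glo Plus) follows a 60-minute room-temperature incubation, with wells lacking PGK as controls. Buffer: 100 mM TEA (pH 7.6), 5 mM MgCl2, 0.01% Tween-20. Coupling enzyme GAPDH (100 nM final) supplies unstable 1,3-BPG in-well.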
HEK293 tox – cytotoxic in the GLP-1 receptor inverse agonist counter-screen | Potency, µM (series often up to 38.3 µM), hits mostly inhibitors | AID 624418 | actives 0.13% (n = 410,000) | HEK293 cAMP-luciferase reporter cells, luminescence, 24 h;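 note: loss of luciferase light is scored as toxicity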
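Seeding density was 200 cells/uL; after overnight-length (12 h) culture, 23 nL compounds went on for 24 h at 37 °C. Readout used a luciferase detection reagent, luminescence taken after 12 min at room temperature.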
GLP1R inv ag – inverse agonists of human GLP-1 receptor. Potency, µM (titrated, usually from 38.3 µM), hits mostly inhibitors. HEK293 GLP-1R CRE-luciferase, luminescence, 24 h; GLP-1R form is constitutively active. actives 1.6% (n = 410,000). P43220. AID 624417; note: nearly all actives have a fitted effect of over 55% in size
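GLP-1R inverse agonism mode: basal reporter luminescence in engineered HEK293 cells measured after one day of compound exposure at 37 deg C, with a 12 min room-temperature detection step.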
Pin1 inhibitor – inhibitors of human Pin1. Q13526. Pin1 FP peptide displacement, HiFluor488, 10 min. Potency, µM (titrated, usually from 115 µM), usual class: inhibitors. actives 0.009% (n = 390,000). AID 504891; active = well fitted inhibition curve with a large enough effect in the polarisation, with a control signal flat, not every such curve was filed as active; inconclusive = small, poorly fitted or top-dose-only effect, or effect the other way, or a change in a side signal; inactive = no such curve, though single readings can be large or run the other way; the % refers to the polarisation
Tb PFK block – T. brucei PFK enzyme inhibition; actives 0.17% (n = 330,000); AID 485367; O15648; T. brucei PFK, ADP-Glo luminescence; Potency, µM (highest dose often 57.5 µM), usual class: inhibitors; note: nearly all actives have a fitted effect of over 60% in size
Target sequence (O15648 whole entry, looked up): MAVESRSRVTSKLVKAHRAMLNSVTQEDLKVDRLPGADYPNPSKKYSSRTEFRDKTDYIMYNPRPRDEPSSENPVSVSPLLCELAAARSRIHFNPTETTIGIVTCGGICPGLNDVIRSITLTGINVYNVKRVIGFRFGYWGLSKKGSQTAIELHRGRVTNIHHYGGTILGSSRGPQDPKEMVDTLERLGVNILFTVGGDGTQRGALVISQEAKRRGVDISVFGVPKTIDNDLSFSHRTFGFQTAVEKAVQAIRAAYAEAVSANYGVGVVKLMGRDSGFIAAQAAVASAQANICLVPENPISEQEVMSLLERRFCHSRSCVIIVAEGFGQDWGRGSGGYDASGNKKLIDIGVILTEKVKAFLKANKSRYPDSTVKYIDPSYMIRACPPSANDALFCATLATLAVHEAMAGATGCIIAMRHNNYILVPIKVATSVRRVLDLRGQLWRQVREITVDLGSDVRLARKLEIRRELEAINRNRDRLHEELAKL
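In TEA buffer at pH 8.0 with 5 mM MgCl2, enzyme (1.25 nM) converted F6P (0.5 mM) and ATP (0.1 mM) for 45 min at room temperature. ADP product was read by luciferase luminescence.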
Hits are given with their value; - = inactive; ? = inconclusive; . = no result shown. Shown are actives, neighbours in structure and some others; about 1.8% of the full set was active somewhere. Unless noted, calls come from the whole dose curve; as a rule, active = well fitted curve in the direction sought with a large enough effect; inconclusive = small, poorly fitted or top-dose-only effect, or another doubt; inactive = no such curve, though single readings can be large; an effect the other way counts as inactive or inconclusive.

SMILES	GLP-1R agonist	Tb PGK inh	HEK293 tox	GLP1R inv ag	Pin1 inhibitor	Tb PFK block
CC(C)(C)C1COc2ccccc2N1C(=O)c1ccccc1Cl (stereo not given)	-	-	-	8.91µM	-	-
NC(=O)[C@H]1CC2(CC(c3cccc(NC(=O)COc4ccc(Cl)cc4)c3)=NO2)CN1C(=O)CC(c1ccccc1)c1ccccc1 (stereo not given in full)	-	-	-	10µM	-	-
CN1C(=S)N(c2cccnc2)C(=O)/C1=C\c1ccc(N(C)C)cc1	-	-	10µM	?	-	-
COc1ccc(NC(=O)CCS(=O)(=O)c2cc3c(cc2C)NC(=O)CO3)cc1Cl	-	-	-	-	-	.
CCN1C/C(=C\c2cccc([N+](=O)[O-])c2)C(=O)/C(=C/c2cccc([N+](=O)[O-])c2)C1	-	-	5µM	?	-	-
CCN1c2ccccc2-n2cccc2C12CCN(C(=O)Nc1ccccc1Br)CC2	.	-	-	10µM	-	.
CN[C@H]1C[C@H]2c3[nH]c4ccc(-c5ccc(OC)cc5)cc4c3CCN2C(=O)[C@H]1[C@H](C)O	-	-	?	5.6µM	.	.
O=C(Cc1ccccc1)Nc1sc2c(c1C(=O)Nc1cccc(Cl)c1)CCCC2	.	.	.	.	-	.
COc1ccccc1-[n+]1c(C)cc(/C=C2\Sc3ccccc3N2C)cc1C	-	-	-	2.5µM	?	-
CCOc1ccc(C2C(=O)N(C3CCCCC3)CC(=O)N2Cc2ccccc2OC)cc1OC (stereo not given)	.	-	-	-	-	.
COc1cc(OC)c(OC)cc1CN(C)C(c1ccccc1)c1nnnn1-c1ccccc1C (stereo not given)	-	-	-	11µM	-	-
CN(C)CCNc1oc(-c2ccccc2Cl)nc1S(=O)(=O)c1ccccc1	-	-	-	3.2µM	-	-
Cc1ccc(C(CC(=O)NCCCN(C)C)c2ccc(OC(C)C)cc2)cc1 (stereo not given)	-	-	-	11.2µM	-	-
Cc1cc(NC(=O)CSc2nc3c(sc4ccccc43)c(=O)n2CCCN2CCOCC2)n[nH]1	-	-	5µM	-	-	-
COc1ccc(C(=O)CSc2nc(-c3ccccn3)nc(C)c2Cl)cc1	-	-	11.2µM	?	?	-
CC1CCCCC1NC(=S)NC(=O)c1cccs1 (stereo not given)	-	-	?	8.9µM	-	-
CCOC(=O)c1c(C)n(-c2ccccc2)c2ccc(OC(=O)c3cc(OC)cc(OC)c3)cc12	.	-	-	-	-	.
CN1CCN(C(=O)CCCN2C(=O)/C(=C/c3ccc(Cl)cc3)SC2=S)CC1	-	-	?	10µM	-	-
N#CCCN1CCN(Cc2cc(-c3ccccc3)ccc2O)CC1	-	-	-	-	-	-
C=C(C)C(=O)Nc1cccc(C2=NOC3(C2)C[C@@H](C(N)=O)N(C(=O)C2(C)CC2)C3)c1 (stereo not given in full)	-	?	-	-	.	1.5µM
COc1ccc2c(c1)OC[C@H]1[C@H]2N2C(=O)CN(CCc3c[nH]c4ccccc34)C(=O)[C@@]2(C)[C@H]1c1ccccc1	-	-	-	5.01µM	-	-
C=CCOc1ccc(C=CC(=O)c2c(O)c(OC)c(OC)c(OC)c2OC)cc1	-	-	-	7.94µM	-	.
COc1ccc(-c2nc(CN3CCC(C(=O)NCc4ccc(C)cc4)CC3)c(C)o2)cc1OC	.	-	-	-	-	.
COC(=O)[C@]12CCCCC=C1N(Cc1ccc(Cl)cc1Cl)C(=O)[C@H](CC(=O)N1CCC(c3ccccc3)CC1)C2	-	.	-	11.2µM	.	.
C=CCNC(=O)c1onc(CSc2ccc(Cl)cc2)c1C(=O)O	-	-	-	2.2µM	-	-
SMILES	GLP-1R agonist	Tb PGK inh	HEK293 tox	GLP1R inv ag	Pin1 inhibitor	Tb PFK block
CCN(CC)C(=O)c1sc2c(c1C)c(=O)n(Cc1ccccc1)c(=O)n2Cc1ccccc1C	.	-	-	11.2µM	-	.
O=C(CN1c2ccccc2Sc2ccccc21)N/N=C/c1ccccc1	-	-	-	?	-	-
COc1ccc(S(=O)(=O)Nc2cccc(S(=O)(=O)N3CCCCCC3)c2)cc1	-	-	-	?	-	-
CC(C)(C)Cc1nc2ccccc2n1CCc1ccccc1	-	-	-	5.01µM	?	-
O=C1OC(c2ccccc2)(c2ccccc2)N2CCN(C(=O)NCc3ccc(F)cc3)CC12 (stereo not given)	.	.	.	.	-	.
COc1ccc(CN(C(=O)c2ccco2)c2ccccc2)cc1	-	-	-	?	-	-
CCN1c2cc(C)ccc2-n2cccc2C12CCN(C(=O)Nc1cc(OC)c(OC)c(OC)c1)CC2	.	-	-	11.2µM	?	.
O=C(CN1C(=O)NC(c2ccccc2)(c2ccccc2)C1=O)NCc1ccccc1	-	-	-	?	-	-
Cc1nc(-c2ccc([S+](=O)([O-])N3CCN([S+](=O)([O-])c4c(F)cccc4F)CC3)s2)cs1	.	.	.	.	-	.
CCOC(=O)C1(Cc2ccccc2)CCN(Cc2nccn2CC)CC1	-	-	?	?	-	-
O=[N+]([O-])c1ccc(C=NNc2ccccc2)cc1	-	-	-	5.01µM	-	.
Cc1cccc(C)c1OCC(O)CN1CCc2ccccc2C1 (stereo not given)	-	-	-	10µM	-	.
Cc1ccc(C2C(C=Nc3c(C)n(C)n(-c4ccccc4)c3=O)=C(c3ccccc3)Oc3ccccc32)cc1 (stereo not given)	-	-	-	3.98µM	-	-
Cc1cccc(Nc2nc(N3CCCCC3)nc(N3CCCCC3)n2)c1	-	-	-	?	-	-
C=C(C)C(=O)Nc1cccc(C2=NOC3(C2)C[C@H](C(N)=O)N(C(=O)c2ccccc2)C3)c1 (stereo not given in full)	-	11µM	-	-	-	-
CCC(=O)NC(c1ccco1)c1cc(Cl)c2c(c1O)NCCC2 (stereo not given)	.	.	.	.	-	.
Cc1ccc(OCC(=O)NCC2(N3CCOCC3)CCCCC2)cc1C	.	-	-	?	-	.
COc1ccccc1N1CCN(CC(=O)Nc2ccc(CN3CCCCC3)cc2)CC1	-	-	?	?	-	-
COc1ccc(CNc2nc(-c3ccc(OC)cc3)cc(C(F)(F)F)n2)cc1	-	-	-	6.31µM	-	.
CCN(CC)CCNC(C(=O)Nc1cc(C(F)(F)F)ccc1Cl)c1ccccc1 (stereo not given)	-	-	?	?	-	-
COC(=O)c1c(C)[nH]c(/C=N/Nc2ccccc2)c1C	-	-	-	10µM	-	-
